Results as given in PubChem BioAssay (NCI).
The panel holds about 79,000 compounds, 15% with a hit somewhere; the sample as a whole holds those more often. Unmarked numbers belong to inactive results. The source made the active and inactive calls. No stated cut-off is given here; in the data, active means growth inhibition above about 70%; inactive means the rest.

What was measured:
[1] = NCI Yeast Anticancer Drug Screen. Data for the rad52 strain (AID 147);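 further: 0% = growth of vehicle-treated control cultures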; settings: S. cerevisiae rad52 mutant growth inhibition, active compounds read high
In short: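 The repair-mutant yeast strain was incubated with compounds, then growth was read and inhibition derived relative to vehicle.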

[2] = NCI Yeast Anticancer Drug Screen. Data for the wt1 strain (AID 149);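 further: 0% = growth of vehicle-treated wt1 cultures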; settings: S. cerevisiae wt1 strain (SPY 50644) growth inhibition, active compounds read high
In short: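 Using yeast strain wt1, compound-induced growth inhibition was determined against vehicle-treated cultures.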

[3] = NCI Yeast Anticancer Drug Screen. Data for the rad50EPP+ strain (AID 151);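 further: 0% = growth of vehicle-treated control cultures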; settings: S. cerevisiae rad50 mutant strain, active compounds read high
In short: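 Vehicle-normalised growth inhibition; rad50EPP+ yeast strain, altered in DNA damage repair, compound-treated.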

[4] = NCI Yeast Anticancer Drug Screen. Data for the mgt1 strain (AID 153); settings: S. cerevisiae mgt1 mutant growth inhibition, active compounds read high
In short: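 Vehicle-normalized growth inhibition is determined in mgt1 yeast, a strain selected for a defined alteration in DNA repair or cell cycle control.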

[5] = NCI Yeast Anticancer Drug Screen. Data for the rad50 strain (AID 155);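 further: 0% = growth of vehicle-only cultures of the same strain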; settings: S. cerevisiae rad50 strain growth inhibition, active compounds read high
In short: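 Relative growth inhibition (compound vs vehicle) was measured in yeast with a defined repair-gene alteration.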

[6] = NCI Yeast Anticancer Drug Screen. Data for the mec2-1 strain (AID 157); settings: S. cerevisiae mec2-1 strain, active compounds read high
In short: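 Mutant yeast (mec2-1) grown with compound; growth inhibition relative to vehicle control reported.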

[7] = NCI Yeast Anticancer Drug Screen. Data for the sgs1 mgt1 strain (AID 161);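 further: 0% = growth of cultures given vehicle only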; settings: S. cerevisiae sgs1 mgt1 strain, active compounds read high
In short: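 This yeast growth screen uses a strain with defined DNA-repair lesions; compound-treated growth is compared with vehicle-treated growth.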

[8] = NCI Yeast Anticancer Drug Screen. Data for the CLN2oe strain (AID 163);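 further: 0% = growth of vehicle-only control cultures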; settings: S. cerevisiae CLN2oe strain, active compounds read high
In short: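 Compounds are applied to yeast harbouring a defined cell-cycle control change; reduced growth compared with vehicle-treated controls gives the value.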

[9] = NCI Yeast Anticancer Drug Screen. Data for the bub3 strain (AID 167); settings: S. cerevisiae bub3 mutant strain, active compounds read high
In short: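 Screening used yeast with an engineered genetic alteration affecting cell cycle control. Compound-exposed cultures were compared with vehicle cultures, and reduced growth was taken as inhibition.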

[10] = NCI Yeast Anticancer Drug Screen. Data for the wt2 strain (AID 169);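 further: 0% = growth of vehicle-treated yeast cultures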; settings: S. cerevisiae wt2 strain growth inhibition, active compounds read high
In short: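 Against vehicle-treated controls, the growth of yeast exposed to each compound was compared, and the inhibition was recorded.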

[11] = NCI Yeast Anticancer Drug Screen. Data for the mlh1 strain (AID 171);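 further: 0% = growth of vehicle-treated control cultures of the same strain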; settings: S. cerevisiae mlh1 strain growth inhibition, active compounds read high
In short: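 Measured: yeast growth. Reference: vehicle-treated controls. Organism: strain with a defined alteration affecting DNA damage repair or cell cycle control, treated with compound.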

[12] = NCI Yeast Anticancer Drug Screen. Data for the sgs1 strain (AID 173);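 further: 0% = growth of vehicle-only control cultures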; settings: S. cerevisiae sgs1 mutant, active compounds read high
In short: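 Each compound was added to cultures of the altered yeast strain. Growth was recorded, and inhibition was derived by comparison with vehicle controls.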

[13] = NCI Yeast Anticancer Drug Screen. Data for the mlh1 rad18 strain (AID 175); settings: S. cerevisiae mlh1 rad18 strain growth inhibition, active compounds read high
In short: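 Genetically defined yeast (DNA repair-deficient) exposed to compounds; growth inhibition determined relative to vehicle.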

[14] = NCI Yeast Anticancer Drug Screen. Data for the rad18 strain (AID 177); settings: S. cerevisiae rad18 mutant growth inhibition, active compounds read high
In short: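 Vehicle-treated cultures served as the baseline for scoring compound-induced growth inhibition in DNA-repair-mutant yeast.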

[15] = at 5.0 µM (retest, dose inferred, filed as 0.5)
[16] = at 50.0 µM (retest, dose inferred, filed as 5.0)

Structure (SMILES): O=C(Oc1ccc([N+](=O)[O-])cc1)c1ccc([N+](=O)[O-])cc1
- growth inhibition ([1]; at 1.2 µM): 7%
- growth inhibition ([1]; at 3.7 µM): 7%
- growth inhibition ([1]; at 11.0 µM): 1%
- growth inhibition ([1]; at 33.0 µM): 19%
- growth inhibition ([1]; at 100.0 µM): 26%
- growth inhibition ([2]; at 1.2 µM): 1%
- growth inhibition ([2]; at 3.7 µM): 0%
- growth inhibition ([2]; at 11.0 µM): 3%
- growth inhibition ([2]; at 33.0 µM): -1%
- growth inhibition ([2]; at 100.0 µM): 11%
- growth inhibition ([3]; at 1.2 µM): 5%
- growth inhibition ([3]; at 3.7 µM): 2%
- growth inhibition ([3]; at 11.0 µM): -3%
- growth inhibition ([3]; at 33.0 µM): 9%
- growth inhibition ([3]; at 100.0 µM): 11%
- growth inhibition ([4]; at 1.2 µM): 0%
- growth inhibition ([4]; at 3.7 µM): 1%
- growth inhibition ([4]; at 11.0 µM): 2%
- growth inhibition ([4]; at 33.0 µM): 9%
- growth inhibition ([4]; at 100.0 µM): 13%
- growth inhibition ([5]; at 1.2 µM): 9%
- growth inhibition ([5]; at 3.7 µM): 6%
- growth inhibition [5, 15]: 45%
- growth inhibition ([5]; at 11.0 µM): 5%
- growth inhibition ([5]; at 33.0 µM): 40%
- growth inhibition [5, 16]: 82% (active)
- growth inhibition ([5]; at 50.0 µM): 50.8%
- growth inhibition ([5]; at 100.0 µM): 62%
- growth inhibition ([6]; at 1.2 µM): 1%
- growth inhibition ([6]; at 3.7 µM): 2%
- growth inhibition [6, 15]: 25%
- growth inhibition ([6]; at 11.0 µM): 2%
- growth inhibition ([6]; at 33.0 µM): 7%
- growth inhibition [6, 16]: 33%
- growth inhibition ([6]; at 50.0 µM): 53.7%
- growth inhibition ([6]; at 100.0 µM): 10%
- growth inhibition [7, 15]: 61%
- growth inhibition [7, 16]: 86% (active)
- growth inhibition ([7]; at 50.0 µM): 68.5%
- growth inhibition ([8]; at 1.2 µM): 1%
- growth inhibition ([8]; at 3.7 µM): 2%
- growth inhibition ([8]; at 11.0 µM): 2%
- growth inhibition ([8]; at 33.0 µM): 10%
- growth inhibition ([8]; at 100.0 µM): 10%
- growth inhibition ([9]; at 1.2 µM): 3%
- growth inhibition ([9]; at 3.7 µM): 4%
- growth inhibition [9, 15]: 76% (active)
- growth inhibition ([9]; at 11.0 µM): 4%
- growth inhibition ([9]; at 33.0 µM): 12%
- growth inhibition [9, 16]: 88% (active)
- growth inhibition ([9]; at 50.0 µM): 85% (active)
- growth inhibition ([9]; at 100.0 µM): 15%
- growth inhibition ([10]; at 1.2 µM): -7%
- growth inhibition ([10]; at 3.7 µM): -5%
- growth inhibition ([10]; at 11.0 µM): -8%
- growth inhibition ([10]; at 33.0 µM): -8%
- growth inhibition ([10]; at 100.0 µM): -5%
- growth inhibition ([11]; at 1.2 µM): 3%
- growth inhibition ([11]; at 3.7 µM): 2%
- growth inhibition ([11]; at 11.0 µM): 2%
- growth inhibition ([11]; at 33.0 µM): 17%
- growth inhibition ([11]; at 100.0 µM): 35%
- growth inhibition ([12]; at 1.2 µM): -4%
- growth inhibition ([12]; at 3.7 µM): -18%
- growth inhibition ([12]; at 11.0 µM): -22%
- growth inhibition ([12]; at 33.0 µM): 7%
- growth inhibition ([12]; at 100.0 µM): 43%
- growth inhibition [13, 15]: 67%
- growth inhibition [13, 16]: 83% (active)
- growth inhibition ([13]; at 50.0 µM): 86.2% (active)
- growth inhibition ([14]; at 1.2 µM): 4%
- growth inhibition ([14]; at 3.7 µM): 7%
- growth inhibition ([14]; at 11.0 µM): 5%
- growth inhibition ([14]; at 33.0 µM): 22%
- growth inhibition ([14]; at 100.0 µM): 45%
